Activity calls are given as the source filed them.
What was measured:
[1] = system: Plasmodium falciparum Sir2 (PF13_0152, Sir2A); test: pfSir2 binders on small-molecule microarrays, primary screen, biochemical, small-molecule microarray, 635 nm fluorescence (AID 1098); settings: small-molecule microarray binding, fluorescence 635 nm; higher = more signal;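 note: score merges spot fluorescence intensity with its signal-to-noise ratio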
[2] = small-molecule microarray binders of probe aDKK1, primary screen, biochemical, biotinylated probe, 635/667 nm fluorescence (AID 1099); settings: higher = more signal;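 note: score merges 667nm spot fluorescence with signal to noise across triplicate slides; reference of the scale not given here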
[3] = small-molecule microarray binders of probe aCHRDL2, primary screen, biochemical, biotinylated probe, 635/667 nm fluorescence (AID 1100); settings: higher = more signal
[4] = splicing luciferase reporter signal modulators, primary screen, spliceosome inhibition project, cell-based, HEK293, splice +/- reporter (AID 1101); settings: luminescence, 24 h, higher = more signal, called active from +8 up or from −8 down;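 note: HEK293 cells carrying a splicing-competent luciferase reporter gene; test concentration not given here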
[5] = molecular target: Fibroblast growth factor 10 (Homo sapiens) (UniProt O15520); test: FGF10 binders on small-molecule microarrays, primary screen, biochemical, small-molecule microarray, 635 nm fluorescence (AID 1102); settings: FGF10 binding, fluorescence 635 nm, higher = more signal
Sequence of Fibroblast growth factor 10 (Homo sapiens) (O15520 whole entry, looked up): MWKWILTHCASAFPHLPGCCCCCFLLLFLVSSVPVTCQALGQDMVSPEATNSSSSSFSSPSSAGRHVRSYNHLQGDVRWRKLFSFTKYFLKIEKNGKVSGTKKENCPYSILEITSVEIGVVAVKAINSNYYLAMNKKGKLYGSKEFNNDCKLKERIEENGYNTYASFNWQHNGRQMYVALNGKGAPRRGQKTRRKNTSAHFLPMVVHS

[6] = system: glycogen synthase kinase-3 (GSK3A per assay name; protocol says GSK3B); test: GSK3 binders on small-molecule microarrays, primary screen, biochemical, small-molecule microarray, 635 nm fluorescence, GSK3A (AID 1103); settings: small-molecule microarray binding, fluorescence 635 nm; higher = more signal; note: the record names both GSK3A and GSK3B
[7] = molecular target: Epidermal growth factor receptor (Homo sapiens) (UniProt P00533); test: EGFR binders on small-molecule microarrays, primary screen, biochemical, small-molecule microarray, 635 nm fluorescence (AID 1104); settings: EGFR binding, higher = more signal;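 note: score merges 667 nm emission intensity with spot signal to noise over triplicate slides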
Sequence of Epidermal growth factor receptor (Homo sapiens) (P00533 whole entry, looked up): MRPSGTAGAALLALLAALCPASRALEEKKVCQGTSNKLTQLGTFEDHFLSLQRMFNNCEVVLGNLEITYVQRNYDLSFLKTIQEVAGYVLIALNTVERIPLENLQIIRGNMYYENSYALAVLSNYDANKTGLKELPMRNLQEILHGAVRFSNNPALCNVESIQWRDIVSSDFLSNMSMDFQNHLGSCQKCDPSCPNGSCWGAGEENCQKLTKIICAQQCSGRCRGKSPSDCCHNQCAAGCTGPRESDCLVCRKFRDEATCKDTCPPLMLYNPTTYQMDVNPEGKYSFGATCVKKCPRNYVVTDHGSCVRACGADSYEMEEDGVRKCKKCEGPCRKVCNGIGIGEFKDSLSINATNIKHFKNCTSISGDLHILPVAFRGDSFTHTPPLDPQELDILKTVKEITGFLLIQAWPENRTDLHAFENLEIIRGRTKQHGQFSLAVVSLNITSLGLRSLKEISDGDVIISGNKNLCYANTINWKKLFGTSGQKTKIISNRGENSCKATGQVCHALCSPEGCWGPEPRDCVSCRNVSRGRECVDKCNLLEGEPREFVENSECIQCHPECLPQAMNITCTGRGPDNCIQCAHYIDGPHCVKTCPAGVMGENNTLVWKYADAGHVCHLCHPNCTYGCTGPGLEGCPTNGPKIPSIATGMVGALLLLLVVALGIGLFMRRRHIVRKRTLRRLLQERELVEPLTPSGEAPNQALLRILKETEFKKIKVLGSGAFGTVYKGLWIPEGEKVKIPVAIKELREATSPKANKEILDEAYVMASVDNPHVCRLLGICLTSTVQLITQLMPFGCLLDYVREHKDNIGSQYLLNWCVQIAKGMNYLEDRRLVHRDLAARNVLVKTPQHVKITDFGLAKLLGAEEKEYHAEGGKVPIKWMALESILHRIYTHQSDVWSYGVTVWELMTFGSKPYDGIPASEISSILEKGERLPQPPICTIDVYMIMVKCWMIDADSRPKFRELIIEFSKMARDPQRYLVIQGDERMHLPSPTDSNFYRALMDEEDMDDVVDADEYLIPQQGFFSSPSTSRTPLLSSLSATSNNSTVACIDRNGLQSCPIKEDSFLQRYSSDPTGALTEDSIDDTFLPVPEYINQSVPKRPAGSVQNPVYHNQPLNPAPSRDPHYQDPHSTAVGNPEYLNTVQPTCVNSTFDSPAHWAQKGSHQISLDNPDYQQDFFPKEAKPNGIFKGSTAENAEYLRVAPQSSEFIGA

[8] = molecular target: Follistatin-related protein 3 (Homo sapiens) (UniProt O95633); test: FSTL3 binders on small-molecule microarrays, primary screen, biochemical, small-molecule microarray, 635 nm fluorescence (AID 1105); settings: FSTL3 binding, higher = more signal;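 note: score merges emission near 667 nm and signal to noise per printed spot across three slides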
Sequence of Follistatin-related protein 3 (Homo sapiens) (O95633 whole entry, looked up): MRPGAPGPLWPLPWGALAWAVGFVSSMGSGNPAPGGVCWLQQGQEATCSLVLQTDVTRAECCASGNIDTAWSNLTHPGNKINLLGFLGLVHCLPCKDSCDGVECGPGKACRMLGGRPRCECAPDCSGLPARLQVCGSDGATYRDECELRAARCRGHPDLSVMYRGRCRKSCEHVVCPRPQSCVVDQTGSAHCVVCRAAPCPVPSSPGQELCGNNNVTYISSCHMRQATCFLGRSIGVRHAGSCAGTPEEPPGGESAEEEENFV

[9] = molecular target: Dickkopf-related protein 1 (Homo sapiens) (UniProt O94907); test: DKK1 binders on small-molecule microarrays, primary screen, biochemical, small-molecule microarray, 635 nm fluorescence scan (AID 1106); settings: DKK1 binding, higher = more signal;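 note: score merges emission near 667 nm with signal to noise over three replicate slides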
Sequence of Dickkopf-related protein 1 (Homo sapiens) (O94907 whole entry, looked up): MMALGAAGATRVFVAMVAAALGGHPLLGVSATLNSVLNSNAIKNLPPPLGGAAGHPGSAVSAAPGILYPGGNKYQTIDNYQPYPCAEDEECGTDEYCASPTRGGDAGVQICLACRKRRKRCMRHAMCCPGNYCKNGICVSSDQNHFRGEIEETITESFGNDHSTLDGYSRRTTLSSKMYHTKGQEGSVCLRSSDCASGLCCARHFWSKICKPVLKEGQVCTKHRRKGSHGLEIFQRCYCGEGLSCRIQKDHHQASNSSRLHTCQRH

[10] = system: Inhibin beta A chain (activin A); test: INHBA (activin A) binders on microarrays, primary screen, biochemical, small-molecule microarray, 635 nm fluorescence scan (AID 1107); settings: small-molecule microarray binding, higher = more signal;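 note: mouse activin A protein probed at 4.33 µg/mL on printed slides; score merges bound-protein fluorescence near 667 nm with spot signal-to-noise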

SMILES | composite z-score [1] | composite z-score [2] | composite z-score [3] | z-score [4] | composite z-score [5] | composite z-score [6] | composite z-score [7] | composite z-score [8] | composite z-score [9] | composite z-score [10]
Cc1ccc(S[C@]2(C(=O)NCCN3CCOCC3)CC(=O)N(C(C)C)[C@@H]2c2ccc(CO)cc2I)cc1 | 1.89 | 0.713 | 1.24 | -1.48 (inactive) | -0.477 | -0.465 | -1.19 | -0.55 | -0.908 | 0.968
COc1ccc(C(O)C2C=CC3C(=O)N(C)C(=O)C3N2Nc2ccccc2)cc1 (stereo not given) | 0.454 | -0.0205 | 0.87 | -0.52 (inactive) | 0.663 | 0.925 | 0.468 | 0.441 | 0.312 | 0.979
CCCCN1CC=CC23O[C@@H]4/C=C\CCC(C)OC(=O)C4[C@H]2C(=O)N(CCO)[C@@H]3C1=O (stereo not given in full) | 1.38 | -0.218 | 0.64 | 0.267 (inactive) | -1.17 | -0.415 | -0.652 | -0.0882 | -0.231 | 1.19
C=CCC(OC(C)=O)[C@@H]1[C@@H](N(Cc2ccc(-c3ccccc3)cc2)C(=O)Cc2ccc(OC)cc2)c2cc(OCCCO)ccc2N1C(=O)Cc1ccc(OC)cc1 (stereo not given in full) | -0.214 | 0.642 | 0.327 | -0.581 (inactive) | 0.0842 | -0.0794 | -0.0897 | -0.147 | -0.191 | 1.59
C=C(COC)/C(=C/C[C@@H](OC(=O)c1ccncc1)c1ccccc1OCCO)c1cnc2ccccc2c1 | 0.247 | -0.0501 | 0.0321 | 0.488 (inactive) | 1.47 | 1.29 | 1.3 | 1.59 | 0.651 | 1.61
CC(C)N1C(=O)[C@@]2(Cc3ccccc31)c1ccccc1C(=O)N(Cc1ccccc1)[C@H]2c1ccc(CO)cc1 | 0.0154 | -1.02 | -1.01 | 0.144 (inactive) | 0.368 | 0.241 | -0.162 | 0.245 | 0.355 | 0.931
NCCCCCCNC(=O)[C@@H]1C[C@@H]2C(=O)NCC(=O)N2[C@@H]1c1cccc(OCCO)c1 | 1.6 | 0.45 | 0.0888 | -0.734 (inactive) | 1.37 | 1.3 | 0.702 | 0.98 | 1.32 | 1.12
COCCOC(=O)N1C(=O)[C@@]2(c3cc(C#CCNC(N)=O)ccc31)[C@H](C(=O)Nc1nc3ccccc3s1)[C@H]1C(=O)O[C@H](c3ccccc3)[C@H](c3ccccc3)N1[C@@H]2c1ccc(O)cc1 | 0.576 | 0.406 | 0.774 | 1.05 (inactive) | 0.777 | 1.06 | 0.195 | 0.783 | 0.393 | 0.719
C=C(C(=O)CC[C@@H](OC(=O)c1ccccc1-c1ccccc1C(=O)O)c1cccc(OCCO)c1)C(C)C | 0.679 | -0.318 | -0.393 | 0.436 (inactive) | 1.56 | 0.133 | -0.143 | 0.441 | 0.907 | 1.06
COc1ccc(CCNC(=O)[C@@]2(C)c3ccccc3C(=O)N(Cc3ccc(OC(F)(F)F)cc3)[C@H]2c2ccc(CO)cc2)cc1 | 0.738 | 0.781 | -0.325 | -0.383 (inactive) | 1.19 | 1.3 | 0.743 | 0.286 | 1 | -0.307
COc1ccc([Si](C)(C)[C@H]2[C@H](CC(=O)N(CCO)Cc3ccccc3)O[C@@]3(C(=O)N(c4ccccc4)c4ccccc43)[C@@H]2C)cc1 | 0.717 | -0.202 | -0.0698 | -1.5 (inactive) | 0.889 | 0.289 | 0.686 | 1.09 | 0.415 | 0.841
CC(C)c1ccc(NN2C(C(O)C(C)c3ccccc3)C=CC3C(=O)N(c4ccccc4)C(=O)C32)cc1 (stereo not given) | 1.28 | 1.41 | 1.03 | 1.77 (inactive) | 1.09 | 1.28 | 0.308 | 0.838 | 0.18 | -0.804
C=CCOC(=O)[C@H]1[C@@H]2C(=O)O[C@@H](c3ccccc3)[C@@H](c3ccccc3)N2[C@@H](c2ccc(OCCOC(=O)[C@H]3C[C@H]4C(=O)NCC(=O)N4[C@H]3c3cccc(OCCO)c3)cc2)[C@]12C(=O)Nc1ccc(I)cc12 | 1.1 | -0.109 | 0.0341 | 0.341 (inactive) | 1.37 | 1.3 | 0.504 | 1.37 | 0.614 | 0.622
CC(C)c1ccc(NN2C(C(O)c3ccccc3)C=CC3C(=O)N(c4ccccc4)C(=O)C32)cc1 (stereo not given) | 1.26 | 1.25 | 0.98 | -0.648 (inactive) | 0.715 | 0.522 | -0.144 | 0.634 | -0.624 | 0.546
Cc1ccc(S[C@]2(C(=O)NC(C)C)CC(=O)N(Cc3ccccc3)[C@@H]2c2ccc(CO)cc2I)cc1 | 0.984 | 0.498 | 1.27 | -0.328 (inactive) | -0.284 | -0.683 | -1.27 | -0.911 | -2.57 | 1.01
[N-]=[N+]=NCc1ccccc1[C@H]1OC(c2ccc(OCCCO)cc2)=N[C@@]1(Cc1ccccc1N=[N+]=[N-])C(N)=O | 1 | 0.853 | 0.879 | -0.146 (inactive) | 1.3 | 1.29 | 0.32 | 0.828 | 0.28 | 1.02
CC(C)Cc1ccc(CN2CC[C@@H](NC(=O)c3ccccc3)C2)cc1 | 0.934 | -0.357 | 0.0383 | 1.03 (inactive) | -0.75 | -1.11 | -0.381 | -0.647 | -0.0332 | 0.631

SMILES | composite z-score [1] | composite z-score [2] | composite z-score [3] | z-score [4] | composite z-score [5] | composite z-score [6] | composite z-score [7] | composite z-score [8] | composite z-score [9] | composite z-score [10]
CC(C)C(=C=CC[C@H](O)c1cccc(OCCO)c1)C[C@H](O)c1ccccn1 | 0.406 | -0.326 | -0.253 | -0.779 (inactive) | 0.722 | 0.476 | -0.387 | 0.339 | -0.15 | 0.409
CN(C)CCCC[C@@H]1NC(=O)[C@H]2C[C@@H](C(=O)NCCCCCCNC(=O)CS)[C@@H](c3cccc(OCCO)c3)N2C1=O | 0.872 | 0.094 | 0.366 | 0.624 (inactive) | 0.124 | 0.846 | -0.166 | -0.606 | 0.156 | -0.364
CCOC(=O)C[C@H]1[C@H](OC(=O)c2ccc(-c3ccccc3)cc2)[C@@H](NC(=O)c2ccc(-c3ccccc3)cc2)c2cc(OCCCO)ccc2N1C(=O)c1ccccc1 | 0.518 | 0.685 | 0.365 | 0.594 (inactive) | 0.79 | 0.477 | 0.101 | 0.719 | 0.69 | -0.12
C=CCNC(=O)[C@H]1[C@@H]2C(=O)O[C@@H](c3ccccc3)[C@@H](c3ccccc3)N2[C@@H](c2ccc(OCCO)cc2)[C@]12C(=O)Nc1ccc(C#Cc3ccc(OC)cc3)cc12 | 1.34 | 0.626 | 0.632 | -0.258 (inactive) | 1.23 | 1.33 | 0.486 | 1.17 | 0.736 | -0.274
C=C(CC1([C@@H](NP(=O)(c2ccccc2)c2ccccc2)[C@H]2C[C@@H]2CCCC)CC1)c1cccc(OC)c1 | -0.167 | 0.91 | 1.15 | -2.52 (inactive) | 0.158 | -0.3 | -0.28 | 0.463 | -1.14 | 1.03
Cc1ccc(S(=O)(=O)N2[C@@H](c3ccccc3)C(C(=O)O)=C[C@H]2C(C)(C)C)cc1 | 1.19 | 1.08 | 1.01 | 0.233 (inactive) | 0.644 | 1.35 | 0.374 | 0.819 | 0.0781 | -0.124
C=C[C@H](OC)[C@@H](O)c1ccc(OC)c(O)c1 | 0.352 | -0.464 | 0.37 | 0.772 (inactive) | -0.928 | -1.3 | -1.14 | -1.91 | -1.29 | -1.28
COC(=O)C(CC#Cc1ccc2c(c1)[C@]1(C(=O)N2)[C@H](C(=O)NC[C@H](O)c2ccccc2)[C@H]2C(=O)O[C@H](c3ccccc3)[C@H](c3ccccc3)N2[C@@H]1c1ccc(O)cc1)C(=O)OC | 0.535 | -0.107 | 0.369 | 0.266 (inactive) | 0.243 | -0.857 | 0.221 | -0.0104 | -0.293 | -0.137
COc1ccc([Si](C)(C)[C@H]2[C@H](CCO)O[C@@]3(C(=O)N(Cc4ccccc4)c4ccc(NC(=O)[C@H](C)O)cc43)[C@@H]2C)cc1 | 1.18 | 0.305 | 0.29 | -2.35 (inactive) | 0.139 | 0.0488 | -0.0574 | -0.0813 | -0.119 | 0.209
C=C[C@H](C)[C@@H](OC(=O)Nc1ccc(SC)cc1)c1ccc(OCCO)cc1 | 1.11 | -0.189 | 0.529 | -1.36 (inactive) | 1.02 | 0.321 | -0.359 | 0.379 | -0.395 | 0.246
O=C(CS)NCCCCCCNC(=O)[C@H]1C[C@H]2C(=O)NCC(=O)N2[C@H]1c1cccc(OCCO)c1 | 1.09 | -0.0292 | -0.027 | -2.02 (inactive) | 0.901 | -0.21 | 0.696 | 0.604 | 0.602 | 0.665
[N-]=[N+]=NCc1ccccc1[C@H]1OC(c2ccc(OCCCO)cc2)=N[C@@]1(CCS(=O)(=O)c1ccccc1)C(=O)O | 0.94 | 0.224 | 0.906 | 0.436 (inactive) | 0.283 | 0.0448 | -0.371 | -0.0142 | -0.697 | 0.839
COc1ccc(NN2C(C(O)c3ccc(F)cc3)C=CC3C(=O)N(C4CCCCC4)C(=O)C32)cc1 (stereo not given) | 0.565 | 0.959 | 0.763 | -0.794 (inactive) | 0.995 | 0.928 | 0.801 | 1.01 | 0.129 | 1.24
C[N+](C)(C)CCCC[C@@H]1NC(=O)[C@H]2C[C@@H](C(=O)O)[C@@H](c3ccc(O)cc3)N2C1=O | 0.327 | -0.0349 | 0.149 | -0.303 (inactive) | 0.158 | 0.984 | -0.102 | 0.0506 | 0.971 | 0.832
CS(=O)(=O)CCOC(=O)C1=CC(CCCO)=CC(C2CC2)N(Cc2sc3ccccc3c2Cl)C=C1C(=O)OCCS(C)(=O)=O (stereo not given) | 1.38 | 0.33 | 0.669 | 0.385 (inactive) | 0.705 | 0.838 | -0.0062 | 0.856 | 0.018 | 1.36
C=C(C)C1CN([C@H](CO)c2ccccc2)C(=O)/C1=C\c1ccccc1 (stereo not given in full) | 0.719 | -0.316 | -0.492 | -0.921 (inactive) | 0.716 | 0.22 | 0.0508 | 0.276 | 0.48 | 1.29

— PubChem BioAssay
